Source: PubChem BioAssay (several laboratories)
This is a sample that favours compounds with a hit; in the whole collection about 4.6% have one here.
tim23-1 inh = growth inhibitors of tim23-1 mutant yeast, primary screen, luminescence, uHTS. S. cerevisiae tim23-1 growth, BacTiter-Glo luminescence, 24 h. inhibition, % at 20 µM. 330,000 tested, 1.3% active;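 active means growth inhibition of the mutant yeast at or above 50%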;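 further: temperature-sensitive mutant grown at 25 °C; plate controls were DMSO-treated mutant yeast for no effect and medium wells lacking yeast for full effect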
tim10-1 inh = growth inhibitors of tim10-1 mutant yeast, primary screen, luminescence, uHTS; inhibition, % at 20 µM; 330,000 tested, 2.2% active; S. cerevisiae tim10-1 ts strain growth, BacTiter-Glo, 24 h;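 active means inhibition of at least 40%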;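 further: mutant grown at 25 °C; 0% = DMSO wells with yeast and 100% = wells holding no yeast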
NALP3 yeast inh = NALP3 inflammasome inhibitors in reconstituted yeast, primary screen, luminescence, uHTS | Yeast reconstituted NLRP3/ASC/caspase-1, beta-gal luminescence, 24 h | inhibition, % at 10 µM | 330,000 tested, 0.39% active;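 active means inhibition of 50% or more; inactive means inhibition below 50%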;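 further: plate controls were induced DMSO wells for no effect and uninduced yeast grown without galactose for full effect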
PfHsp90 yeast 2 = growth inhibition of PfHsp90-expressing yeast, primary screen, antimalarial PfHsp90 inhibitor project, S. cerevisiae, BacTiter-Glo luminescence, single point, set 2; 310,000 tested, 0.32% active; AID 504621, 2011; BacTiter-Glo ATP, 48 h; yeast lacking PDR1 and PDR3 efflux regulators; inhibition, % at 9.4 µM;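 active means every replicate shows inhibition above about 80%, whatever the replicate mean, limit read from the data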;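 further: 0% = DMSO neutral controls and 100% = 20 µM radicicol positive controls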
TIM10 inh = growth inhibitors of isogenic TIM10 control yeast, primary screen, counter-screen for tim10-1 yeast inhibitor project, luminescence, uHTS; S. cerevisiae TIM10 strain growth, BacTiter-Glo luminescence, 24 h; inhibition, % at 10 µM; 330,000 tested, 1.4% active; AID 463195, 2010;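 active means inhibition of 40% or more at the single tested concentration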;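 further: wild-type TIM10 isogenic control strain grown at permissive 25 °C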
SKKanGAS inh = S. pyogenes SKKanGAS growth inhibitors in kanamycin, primary screen, streptokinase expression inhibitor project, SKKanGAS strain, BacTiter-Glo luminescence | 6 h | inhibition, % at 7.5 µM | 300,000 tested, 1.3% active | AID 1662, 2009;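 active means mean replicate score, as percent of positive control median, at least 50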;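 further: strain carries kanamycin resistance gene driven by streptokinase promoter and grows in 40 µg/ml kanamycin; loss of luminescence reflects streptokinase promoter inhibition or plain growth inhibition; 0% = median of DMSO wells and 100% = positive control at its reference dose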
TIM10 conf = growth inhibitors of wild-type TIM10 yeast, confirmation, counter-screen for tim10-1 synthetic lethality project, single concentration, luminescence, S. cerevisiae. 4,600 tested, 63% active. inhibition, % at 10 µM. S. cerevisiae tim10 strain growth, BacTiter-Glo luminescence, 24 h. AID 463215, 2010. shares compounds with TIM10 inh;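 active means inhibition of yeast growth at or above a set limit in either of two replicates at 10 µM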;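 further: this counterscreen used the strain with wild-type TIM10; 0% = yeast with DMSO and 100% = medium wells lacking yeast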
tim23-1 conf = tim23-1 mutant yeast growth inhibitors, confirmation, luminescence, single concentration. shares compounds with tim23-1 inh. S. cerevisiae tim23-1 growth, BacTiter-Glo luminescence, 24 h. inhibition, % at 20 µM. 4,400 tested, 83% active;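 active means inhibition above about 39% in either of two replicate wells at 20 µM, limit read from the data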;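 further: temperature-sensitive tim23-1 mutant grown at 25 °C; 0% = DMSO wells with yeast and 100% = medium wells without yeast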
The depositor's hits bear a star; / = no result shown.

SMILES | tim23-1 inh | tim10-1 inh | NALP3 yeast inh | PfHsp90 yeast 2 | TIM10 inh | SKKanGAS inh | TIM10 conf | tim23-1 conf
O=C(Nc1ccc(-c2cn3ccsc3n2)cc1)C1CCCC1 | 56.9* | 26.1 | 30.9 | 23.2 | 59.2* | -0.3 | 49.8* | 69.1*
O=S(=O)(Nc1ccc2oc(-c3ccccc3)nc2c1)c1ccccc1 | 73.8* | 36.6 | 25.8 | -24.4 | 45.4* | -15.2 | 36.5* | 65.8*
CCOc1cc(Br)c(Br)c(C=Nc2ccc(NC(C)=O)cc2)c1O | 75.9* | -6.2 | 10.4 | -21.7 | 70.7* | -1.7 | 89.7* | -60.9
CC(C(=O)NCC1CCCCC1)N1CCc2ccccc2C1 (stereo unspecified) | 16.9 | 12.3 | 4.1 | -2.6 | 0.7 | 1.1 | / | /
CSc1ccc(/C=C(\C#N)C(=O)NC2CCCCC2C)cc1 (stereo unspecified) | 59.4* | 39.2 | 1.5 | 9.2 | 56.0* | -7.4 | 65.3* | 39.2*
O=C(Nc1ccc2c(c1)CCC2)c1cccs1 | 53.4* | 33.9 | 39.6 | 0.7 | 45.4* | -1.0 | 34.9* | 49.2*
O=c1c(Cl)c(NCc2ccccc2Cl)cnn1C12CC3CC(CC(C3)C1)C2 | 52.0* | 6.2 | 37.4 | 15.7 | 41.5* | 4.5 | 27.4 | 55.2*
Oc1ccc(/C=N/N=C(c2ccccc2)c2ccccc2)c(O)c1O | / | / | / | 4.0 | / | / | / | /
COc1ccccc1N1CC(C)(C)C(=O)N(C(=O)c2ccc(Cl)cc2)C1=S | 51.5* | 23.7 | 20.5 | -19.4 | 45.2* | -15.3 | 54.2* | 52.1*
CC(CN1CCOCC1)OC(=O)c1ccc2c(c1)OCCO2 (stereo unspecified) | 72.1* | 24.2 | 7.2 | -5.0 | 41.4* | 2.6 | 12.5 | 47.2*
O=C(N/N=C/c1cc(Br)cc(Br)c1O)c1ccncc1 | 64.7* | 28.1 | 25.7 | / | 45.4* | 68.7* | 51.2* | 65.2*
CCOc1ccc(C2=NNC(c3cccs3)=Nc3ccc(OCC)cc32)cc1 | 55.0* | 28.9 | 47.7 | / | 51.8* | 9.6 | 44.0* | 68.2*
CSc1nc2[nH]c(=O)n(O)c(=O)c2n1Cc1ccccc1 | / | / | / | 12.9 | / | / | / | /
Cc1cccc(C(=O)Oc2ccc(/C=N/O)cc2)c1 | 62.0* | 28.4 | 31.4 | -16.3 | 41.7* | -3.7 | 32.4* | 50.2*
Cc1cccc(N(Cc2ccccc2)C(=O)CN2C(=O)NC3(CCCC3)C2=O)c1 | 13.1 | 25.9 | -4.0 | 0.1 | 13.0 | / | / | /
Cc1cc(=O)[nH]c(N/N=C/c2ccc(OC(=O)c3ccco3)cc2)n1 | 9.5 | 9.3 | 21.2 | -10.7 | -5.8 | 4.3 | / | /
N/C(=N\OC(=O)Cc1ccccc1[N+](=O)[O-])c1cccc(Br)c1 | 58.5* | 37.8 | 7.5 | 5.2 | 50.7* | 25.4 | 59.0* | 67.1*
CCn1c(CSc2nc3ccccc3s2)nc2ccccc21 | 53.6* | 37.3 | 17.6 | -23.0 | 51.3* | 5.7 | 44.2* | 51.5*
O=C(N/N=C/c1ccc(O)cc1O)c1ccncc1 | 1.1 | -8.8 | -8.1 | 5.0 | 13.8 | -1.8 | / | /
N/N=C/C(=N\Nc1ccc(Cl)cc1)C(=O)c1ccncc1 | -4.9 | -8.9 | 31.0 | -13.8 | -17.0 | 17.5 | / | /
CCOC(=O)CSc1c(-c2cccs2)[nH]c2ccccc12 | 54.6* | 31.4 | 7.7 | -36.7 | 48.7* | 23.1 | -17.2 | 52.0*
CCCCN=Cc1sc2ccc(OCC)cc2c1O | 57.7* | 30.8 | -14.8 | / | 43.3* | -6.9 | 27.5* | 53.7*
O=C(c1ccncc1)c1ccc(NC(=O)c2cccs2)cc1 | -5.9 | -21.2 | -9.7 | -10.7 | 24.1 | -12.0 | / | /
COc1ccc(N2CC(NC(=O)NCCC(C)C)CC2=O)cc1 (stereo unspecified) | -6.0 | 8.5 | 14.8 | 8.5 | 7.1 | -9.8 | / | /
COc1ccc2c(c1)CCC/C2=N/OC(=O)c1ccccc1OC | 42.9 | 27.7 | 17.1 | -11.9 | 23.8 | -4.0 | / | /
SMILES | tim23-1 inh | tim10-1 inh | NALP3 yeast inh | PfHsp90 yeast 2 | TIM10 inh | SKKanGAS inh | TIM10 conf | tim23-1 conf
O=C(Nc1ccc2oc(-c3ccccc3)nc2c1)c1cccs1 | 53.3* | 23.1 | 49.2 | 24.7 | 72.8* | 3.1 | -1.1 | 75.7*
COc1ccc(C2c3[nH]c4ccccc4c3CCN2Cc2cccn2-c2ncccn2)cc1C (stereo unspecified) | 12.7 | 23.7 | 27.5 | -4.2 | 28.4 | 6.0 | / | /
CC12CC3CC(C)(C1)CC(C(=O)NC(=S)N1CCCCC1)(C3)C2 | 51.0* | 24.9 | 24.6 | -23.2 | 41.5* | -6.1 | 13.6 | 32.2
NC(=O)c1cc(Br)cc(C2CCCCC2)c1O | 65.4* | 33.4 | 32.3 | 32.1 | 52.6* | 7.8 | 76.0* | 14.9
CCOC(=O)c1sc(NC(=O)c2sccc2C)cc1C | 50.2* | 39.4 | 33.6 | 20.6 | 74.2* | 3.3 | 62.4* | 70.8*
O=C(N/N=C/c1cc(Br)cc(Cl)c1O)c1ccc2c(c1)OCO2 | 57.1* | -3.2 | 9.1 | -48.8 | 43.5* | 89.5* | 31.4* | 56.6*
Cc1ccc(NC(=O)CCC(=O)N/N=C/c2cccnc2)cc1 | 11.8 | 6.7 | -1.1 | 5.6 | -6.8 | 3.7 | / | /
COC(=O)c1cccnc1-n1c(=O)c2cccnc2n(Cc2cccc(C(F)(F)F)c2)c1=O | 32.2 | 13.7 | 8.2 | -2.2 | 3.7 | 1.0 | / | /
Cc1ccc2nc(NC(=O)COC(=O)c3ccccn3)sc2c1 | 58.9* | 18.6 | -11.4 | / | 43.4* | 0.8 | 26.4 | 69.8*
COc1ccc(OC)c(C2C(C(=O)N(C)C)=C(C)Nc3nc4ccccc4n32)c1 (stereo unspecified) | 19.7 | 6.7 | -10.5 | -21.4 | 9.9 | -2.9 | / | /
CC1=CC(C)(C)NC(=S)N1C(C)c1ccccc1 (stereo unspecified) | 61.5* | 24.1 | 6.0 | -22.4 | 45.8* | 6.1 | 27.6 | 32.7
CC1(c2ccccc2)CC(C)(C)n2c(O)c(C3=NC(=S)NC3=O)c3cccc1c32 (stereo unspecified) | -14.2 | -4.0 | 7.2 | -15.6 | -22.4 | 18.4 | / | /
O=C(CSCc1ccccc1)N=Nc1c(O)[nH]c2ccccc12 | 28.3 | 33.1 | 11.1 | 6.3 | 30.8 | -1.0 | / | /
CC1CCc2cc(F)cc3c(O)c(C(=O)NCc4ccco4)c(=O)n1c23 (stereo unspecified) | 54.9* | 29.8 | 30.5 | 12.7 | 49.2* | 19.4 | -3.6 | 51.5*
COc1cccc(Oc2cn[nH]c2-c2ccc(OC)cc2O)c1 | 40.6 | -20.9 | 29.1 | -57.0 | 18.6 | 14.4 | / | /
